Here are results for six compounds from PubChem BioAssay (NCATS).

Experiment [1] can be described thus: AP1 Signaling Pathway (AID 357; active = well fitted curve in either direction with a large enough effect, not every such curve was filed as active; note: % is set by controls: 0 for no effect and ±100 for the full control effect). Conditions: ME-180 AP-1-bla reporter, EGF-induced, beta-lactamase ratio, 5 h; at 7.69 µM (top of the series) unless noted. In short, it runs like this: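 AP-1-bla ME-180 cells, Opti-MEM + 0.5% dialyzed FBS, plated overnight 37 °C. Cpd titration + EC50 EGF, 5 h 37 °C. CCF4 2.5 h RT; ex 405, em 460/530 ratio → %activity, AC50.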

In experiment [2] the target is Cytochrome P450 1A2 (Homo sapiens) (UniProt P05177). Kind of experiment: p450-cyp1a2 (AID 410; calls by dose curve; note: potency is the fitted concentration of half-maximal effect;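 for activity change, negative = inhibition: -100% = full effect of reference inhibitor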). In short, it runs like this: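 Read-out is luminescence from luciferin produced by CYP1A2 demethylation of Luciferin-ME (100uM, at Km). Detection reagent stopped the 60 min NADPH-dependent reaction; signals were normalized to 57 uM furafylline.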
Cytochrome P450 1A2 (Homo sapiens), sequence (P05177 whole entry, looked up): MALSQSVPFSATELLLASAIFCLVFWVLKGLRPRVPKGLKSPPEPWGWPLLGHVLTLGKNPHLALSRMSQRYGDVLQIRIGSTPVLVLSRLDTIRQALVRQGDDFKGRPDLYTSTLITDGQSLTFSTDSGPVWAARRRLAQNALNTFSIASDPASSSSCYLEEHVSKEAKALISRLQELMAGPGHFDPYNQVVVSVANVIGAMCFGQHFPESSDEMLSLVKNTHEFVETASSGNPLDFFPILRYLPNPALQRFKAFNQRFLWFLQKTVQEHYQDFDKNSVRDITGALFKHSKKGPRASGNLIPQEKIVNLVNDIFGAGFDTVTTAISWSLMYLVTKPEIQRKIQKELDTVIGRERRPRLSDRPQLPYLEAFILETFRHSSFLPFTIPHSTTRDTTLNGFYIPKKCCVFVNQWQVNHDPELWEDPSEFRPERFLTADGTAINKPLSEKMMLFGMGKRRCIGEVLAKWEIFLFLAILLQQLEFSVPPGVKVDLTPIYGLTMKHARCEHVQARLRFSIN
Experiment [3] is described as follows: NFAT Signaling Pathway (AID 444; active = well fitted curve in either direction with a large enough effect, not every such curve was filed as active;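 note: carbachol stimulus at about its EC50 of 1 µM final; % is set by controls: 0 for no effect and ±100 for the full control effect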). Particulars: Jurkat NFAT-bla M1, carbachol, beta-lactamase ratio, 5 h; at 7.69 µM (top of the series) unless noted. The method in brief: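 Read-out: CCF4 FRET ratio (460 nm/530 nm) after 1 h RT dye loading, used for %activity and AC50 from titration series. Cells: Jurkat NFAT-β-lactamase/M1 line, treated with compound plus 1 uM carbachol for 5 h, 37 °C.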

The nature of experiment [4]: Stat Signaling Pathway (AID 446; active = well fitted curve in either direction with a large enough effect, not every such curve was filed as active;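 note: ME-180 cervical cancer cells given 40 pM IL-6 alongside compound; SIE-controlled beta-lactamase reporter measured as 460/530 nm FRET emission ratio; % is set by controls: 0 for no effect and ±100 for the full control effect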). Particulars: ME-180 (cervical carcinoma) SIE beta-lactamase reporter, IL-6 stimulated, 5 h; at 7.69 µM (top of the series) unless noted. In short, it runs like this:
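Overnight-plated ME-180 cells bearing a STAT Inducible Element beta-lactamase reporter; 5 h co-exposure to compound and 40 pM IL-6; values normalized to 300 pM IL-6 and 125 nM JAK inhibitor controls.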

Experiment [5] has as its target Glucocorticoid receptor (Homo sapiens) (UniProt P04150). The experiment can be described thus: GR-GFP Redistribution (AID 450;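 active = compounds whose dose series gives a full or clear partial fitted curve of increased nuclear translocation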; note: potency is the fitted concentration of half-maximal effect). Conditions: U2OS GR-GFP nuclear translocation, laser cytometry, 2 h.
The target is the same in experiment [6]. Kind of experiment: GR-EFC Redistribution (AID 451; calls by dose curve; note: potency is the fitted concentration of half-maximal effect). Conditions: CHO-K1 GR-EFC translocation, beta-gal luminescence, 2 h. In short, it runs like this: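 Translocation of GR-ED fusion to nuclear EA restores b-gal, read by luminescence after 1 h room-temperature detection. Engineered CHO-K1 biosensor cells, 1,000/well, exposed 2 h at 37 C to titrations up to 46 uM final.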

Experiment [7] deals with Mitogen-activated protein kinase 10 (Mus musculus) (UniProt Q61831). The experiment can be described thus: JNK3 AlphaScreen Assay (AID 530; active = well fitted curve in either direction with a large enough effect, not every such curve was filed as active;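 note: kinase came from lysate of stimulated human HepG2 cells; signal reports phosphorylation of biotinylated GST-cJun 1-79 at Ser73 with 10 µM ATP; % is set by controls: 0 for no effect and ±100 for the full control effect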). The method in brief:
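Kinase buffer: 20 mM Tris-HCl pH 7.6, 10 mM MgCl2, 1 mM DTT, 0.1 mM Na3VO4, 0.01% Tween-20; ATP 10 uM. Substrate biotin-GST-cJun(1-79), enzyme from activated HepG2 lysates. Detection by Ser73 phospho-antibody AlphaScreen.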

The target in experiment [8] is 3',5'-cyclic-AMP phosphodiesterase 4B (Homo sapiens) (UniProt Q07343). Kind of experiment: qHTS Assay for Inhibitors of PDE-IV (AID 607; active = well fitted activation curve with a large enough effect in the main read-out, with a control signal flat, not every such curve was filed as active; note: % of control where 0% means no effect). In short, it runs like this:
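Live HEK293 cells with a modified cyclic nucleotide-gated (CNG) channel report intracellular cAMP via membrane-potential dye fluorescence (ex 535/em 590 nm). Endogenous PDE-IV was targeted. Compounds were tested at up to 22.9 uM final; RO 20-1724 100 uM served as control.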
In general terms: Quantitative high-throughput screening tests each substance at several concentrations.

Experiment [9] has as its target Guanine nucleotide-binding protein G(i) subunit alpha-1 (Homo sapiens) (UniProt P63096). The experiment can be described thus: qHTS Assay for Inhibitors of RGS12 GoLoco Motif Activity (Green Fluorophore) (AID 879).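 Note: 0% = labeled peptide with Gαi1 and full inhibition = labeled peptide alone without protein; negative values mean loss of peptide binding seen as reduced polarization.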 The method in brief: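 A drop in FITC polarization marked displacement of the FITC-tagged RGS12 GoLoco peptide (10 nM) from Gαi1 (50 nM). Compounds were incubated 10 min at room temperature in Tris pH 7.5 buffer containing 150 mM NaCl, 0.1 mM GDP and 0.05% NP40; unlabeled peptide titration served as control.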

In experiment [10] the target is Pyruvate kinase (Leishmania mexicana) (UniProt Q27686). The experiment can be described thus: qHTS Validation Assay for Inhibitors of Leishmania Mexicana Pyruvate Kinase (AID 945).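 Note: 0% = DMSO only neutral control wells.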 The method in brief: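 Compounds are tested as eight-point concentration series. Reactions contain 0.2 nM LmPYK E451W, 0.5 mM PEP, 0.1 mM ADP, 7 mM MgCl2 and 50 mM KCl at pH 7.2, run 1 h at room temperature, then read by PKLight luminescence.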
Pyruvate kinase (Leishmania mexicana), sequence (Q27686 2-499 E452W): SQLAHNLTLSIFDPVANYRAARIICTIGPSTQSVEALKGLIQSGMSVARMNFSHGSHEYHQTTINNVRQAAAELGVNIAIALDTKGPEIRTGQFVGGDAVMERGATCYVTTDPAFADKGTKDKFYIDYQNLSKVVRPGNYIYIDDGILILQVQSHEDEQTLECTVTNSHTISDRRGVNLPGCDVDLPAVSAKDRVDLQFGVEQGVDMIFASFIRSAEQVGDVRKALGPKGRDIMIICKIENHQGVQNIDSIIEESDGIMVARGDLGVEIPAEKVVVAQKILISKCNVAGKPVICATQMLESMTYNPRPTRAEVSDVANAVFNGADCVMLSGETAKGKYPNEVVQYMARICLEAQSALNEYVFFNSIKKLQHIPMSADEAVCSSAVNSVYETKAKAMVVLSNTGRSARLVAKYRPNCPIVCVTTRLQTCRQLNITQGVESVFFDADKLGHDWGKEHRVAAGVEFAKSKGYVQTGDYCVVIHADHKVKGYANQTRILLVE

Experiment [11] concerns the target Pyruvate kinase PKM (Homo sapiens) (UniProt P14618). The experiment can be described thus: qHTS Assay for Activators of Human Muscle Pyruvate Kinase (AID 954; active = well fitted curve in the direction sought with a large enough effect, not every such curve was filed as active;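 note: 0% = uninhibited enzyme and -100% = no enzyme or full thiadiazolimine inhibition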). In short, it runs like this: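 Screening used highly purified human pyruvate kinase M2 under submaximal activity, with PEP at its Km and ADP below Km. After an hour at room temperature, ATP was read by luciferase luminescence.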

Experiment [12] has as its target Alpha-galactosidase A (Homo sapiens) (UniProt P06280). The experiment can be described thus: Counterscreen for Glucocerebrosidase Inhibitors: qHTS Assay for Human alpha-Galactosidase at pH 4.5 (AID 992). Note: 0% is about no effect. In short, it runs like this: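 Each compound is preincubated briefly with 2 nM enzyme before substrate addition (80 uM); plates then sit 20 min at ambient temperature, are quenched with 1M NaOH/1M glycine, and read fluorometrically.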
Background: A counterscreen serves to expose hits that act by an unwanted route or on another target.

In experiment [13] the target is alpha-glucosidase (Oryza sativa, rice) (UniProt Q653V4). Kind of experiment: Counterscreen for Glucocerebrosidase Inhibitors: qHTS Assay for Rice alpha-Glucosidase at pH 5.0 (AID 997).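 Note: 0% = full activity with enzyme and -100% = basal without enzyme.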 In short, it runs like this:
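Endpoint fluorogenic assay at pH 5.0: compounds (0.7 nM to 77 uM) titrated against 4 nM rice enzyme and 400 uM 4-MU-alpha-glucoside for 20 min at room temperature; NaOH/glycine stop, read ex 365/em 440 nm, Hill-fitted AC50.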

The target of experiment [14] is Cytochrome P450 2C19 (Homo sapiens) (UniProt P33261). The experiment can be described thus: qHTS Assay for Inhibitors and Substrates of Cytochrome P450 2C19 (AID 899). Note: nearly all actives have a fitted effect of over 60% in size. Note: potency is the fitted concentration of half-maximal effect. The method in brief:
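5nM enzyme + 10uM Luciferin-H EGE (=KM), 50mM KPO4; cpd pin-transferred, 10 min 37C; NADPH regen, 60 min 37C; stopped w/ luciferin detection reagent, 20 min; luminescence. Normalized to 57uM ketoconazole (AC100).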

For experiment [15], the target named is Muscarinic acetylcholine receptor M1 (Rattus norvegicus) (UniProt P08482). The experiment can be described thus: qHTS Assay for Antagonists of Acetylcholine Muscarinic M1 Receptor: Measurement of IP-One Response (AID 944). Note: nearly all actives have a fitted effect of over 75% in size. In short, it runs like this:
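Antagonism was measured as loss of carbachol-driven (EC80) IP1 accumulation in CHO cells carrying rat M1, using a homogeneous IP-One TR-FRET kit read at 620 and 665 nm.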

Experiment [16] is described as follows: qHTS Assay for Identification of Small Molecule Agonists for Thrombopoietin (TPO) Signaling Pathway (AID 917). Note: % is set by controls: 0 for no effect and ±100 for the full control effect. In short, it runs like this: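 Stimulation at the TPO EC50 (26 pM final) was used to detect activators. Ba/F3 mouse cells bearing human TPO receptor and a luciferase reporter under the Glycoprotein IIb promoter were exposed to compounds for 24 hrs at 37 C.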

The target of experiment [17] is Cytochrome P450 2C9 (Homo sapiens) (UniProt P11712). Kind of experiment: qHTS Assay for Inhibitors and Substrates of Cytochrome P450 2C9 (AID 883). Note: potency is the fitted concentration of half-maximal effect; nearly all actives have a fitted effect of over 60% in size. In short, it runs like this: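 Inhibition of CYP2C9 is scored as loss of luminescence, with 57uM sulphaphenazole defining 100% inhibition. Substrate Luciferin-H is used at 100uM, equal to its KM; enzyme at 10nM in 25mM KPO4, 60 min at 37C with NADPH regeneration.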

A number with no mark means an inactive call. Records with an inconclusive call do not appear. The source made the active and inactive calls. Unless noted, calls come from the whole dose curve; as a rule, active = well fitted curve in the direction sought with a large enough effect; inconclusive = small, poorly fitted or top-dose-only effect, or another doubt; inactive = no such curve, though single readings can be large; an effect the other way counts as inactive or inconclusive.

Pyruvate kinase PKM (Homo sapiens), sequence (P14618 whole entry, looked up): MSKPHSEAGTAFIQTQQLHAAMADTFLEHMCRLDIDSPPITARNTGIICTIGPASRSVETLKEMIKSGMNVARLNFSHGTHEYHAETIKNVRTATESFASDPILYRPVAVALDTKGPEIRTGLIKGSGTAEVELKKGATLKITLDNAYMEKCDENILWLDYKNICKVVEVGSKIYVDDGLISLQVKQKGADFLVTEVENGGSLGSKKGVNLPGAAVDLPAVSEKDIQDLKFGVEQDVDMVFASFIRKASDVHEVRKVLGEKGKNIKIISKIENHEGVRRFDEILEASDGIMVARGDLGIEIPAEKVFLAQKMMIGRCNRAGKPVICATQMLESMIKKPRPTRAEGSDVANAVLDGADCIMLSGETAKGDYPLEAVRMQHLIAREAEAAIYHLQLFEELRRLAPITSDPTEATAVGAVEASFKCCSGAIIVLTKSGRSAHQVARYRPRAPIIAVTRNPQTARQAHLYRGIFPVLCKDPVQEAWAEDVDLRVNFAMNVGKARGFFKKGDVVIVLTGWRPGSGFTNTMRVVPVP
Guanine nucleotide-binding protein G(i) subunit alpha-1 (Homo sapiens), sequence (P63096 whole entry, looked up): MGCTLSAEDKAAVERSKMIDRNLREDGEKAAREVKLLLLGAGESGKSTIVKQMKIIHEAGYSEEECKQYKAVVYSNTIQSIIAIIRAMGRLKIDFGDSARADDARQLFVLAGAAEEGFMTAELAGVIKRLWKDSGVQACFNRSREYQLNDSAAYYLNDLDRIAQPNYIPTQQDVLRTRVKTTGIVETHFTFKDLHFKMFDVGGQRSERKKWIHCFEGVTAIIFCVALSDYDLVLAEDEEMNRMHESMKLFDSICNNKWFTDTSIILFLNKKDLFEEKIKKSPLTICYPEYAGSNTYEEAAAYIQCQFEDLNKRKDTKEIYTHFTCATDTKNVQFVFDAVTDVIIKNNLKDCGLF
Muscarinic acetylcholine receptor M1 (Rattus norvegicus), sequence (P08482 whole entry, looked up): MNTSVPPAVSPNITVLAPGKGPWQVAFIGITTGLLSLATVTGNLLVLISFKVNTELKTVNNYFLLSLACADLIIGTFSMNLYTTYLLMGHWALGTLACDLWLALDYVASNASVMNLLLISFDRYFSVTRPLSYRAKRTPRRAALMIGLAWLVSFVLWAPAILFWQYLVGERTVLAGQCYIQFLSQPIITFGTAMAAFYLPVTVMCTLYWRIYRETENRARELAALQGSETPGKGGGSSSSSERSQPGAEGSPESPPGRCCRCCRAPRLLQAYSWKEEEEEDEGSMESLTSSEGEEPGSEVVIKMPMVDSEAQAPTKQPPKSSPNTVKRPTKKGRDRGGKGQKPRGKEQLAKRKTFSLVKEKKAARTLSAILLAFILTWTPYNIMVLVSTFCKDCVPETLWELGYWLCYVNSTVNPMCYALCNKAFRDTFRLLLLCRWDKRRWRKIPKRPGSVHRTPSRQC
3',5'-cyclic-AMP phosphodiesterase 4B (Homo sapiens), sequence (Q07343 whole entry, looked up): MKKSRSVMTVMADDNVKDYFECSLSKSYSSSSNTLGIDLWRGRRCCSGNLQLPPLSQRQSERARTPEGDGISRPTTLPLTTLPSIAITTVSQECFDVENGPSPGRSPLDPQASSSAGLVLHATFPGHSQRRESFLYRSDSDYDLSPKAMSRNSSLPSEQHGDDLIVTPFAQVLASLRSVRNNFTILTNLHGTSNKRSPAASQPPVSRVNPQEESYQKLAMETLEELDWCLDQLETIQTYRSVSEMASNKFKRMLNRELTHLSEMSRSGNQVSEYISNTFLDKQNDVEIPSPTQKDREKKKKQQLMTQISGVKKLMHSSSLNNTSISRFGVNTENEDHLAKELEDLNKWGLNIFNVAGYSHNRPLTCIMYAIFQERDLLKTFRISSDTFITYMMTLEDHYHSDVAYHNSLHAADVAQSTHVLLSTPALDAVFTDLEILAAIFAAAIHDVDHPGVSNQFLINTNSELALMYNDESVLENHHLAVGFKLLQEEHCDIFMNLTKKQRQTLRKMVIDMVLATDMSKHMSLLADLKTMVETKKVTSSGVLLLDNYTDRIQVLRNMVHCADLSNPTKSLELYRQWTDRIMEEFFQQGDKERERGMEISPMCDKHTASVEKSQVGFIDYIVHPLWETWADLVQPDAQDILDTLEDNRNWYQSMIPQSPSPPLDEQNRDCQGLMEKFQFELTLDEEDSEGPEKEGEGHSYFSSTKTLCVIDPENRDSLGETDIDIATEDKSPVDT
Glucocorticoid receptor (Homo sapiens), sequence (P04150 whole entry, looked up, the tested form may be a part): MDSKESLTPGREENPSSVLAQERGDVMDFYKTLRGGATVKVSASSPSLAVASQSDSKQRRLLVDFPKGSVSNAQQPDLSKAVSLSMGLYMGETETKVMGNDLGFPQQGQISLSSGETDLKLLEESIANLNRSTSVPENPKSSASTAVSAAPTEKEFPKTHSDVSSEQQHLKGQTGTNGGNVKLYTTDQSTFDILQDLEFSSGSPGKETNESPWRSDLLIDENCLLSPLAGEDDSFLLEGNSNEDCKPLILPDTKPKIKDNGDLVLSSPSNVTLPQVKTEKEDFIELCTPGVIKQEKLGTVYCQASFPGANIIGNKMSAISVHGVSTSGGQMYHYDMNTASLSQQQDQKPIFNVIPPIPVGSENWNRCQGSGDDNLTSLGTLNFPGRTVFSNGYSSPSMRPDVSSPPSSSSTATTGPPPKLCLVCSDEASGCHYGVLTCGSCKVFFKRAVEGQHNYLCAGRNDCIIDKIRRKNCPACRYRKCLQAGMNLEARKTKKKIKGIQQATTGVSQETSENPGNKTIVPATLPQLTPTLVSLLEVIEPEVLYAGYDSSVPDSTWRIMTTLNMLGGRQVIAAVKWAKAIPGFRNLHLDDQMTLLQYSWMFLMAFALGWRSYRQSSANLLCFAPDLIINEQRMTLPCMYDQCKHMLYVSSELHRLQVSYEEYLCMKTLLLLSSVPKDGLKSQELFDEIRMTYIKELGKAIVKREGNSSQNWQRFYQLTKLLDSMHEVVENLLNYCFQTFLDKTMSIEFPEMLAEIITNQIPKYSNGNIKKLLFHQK
Alpha-galactosidase A (Homo sapiens), sequence (P06280 whole entry, looked up): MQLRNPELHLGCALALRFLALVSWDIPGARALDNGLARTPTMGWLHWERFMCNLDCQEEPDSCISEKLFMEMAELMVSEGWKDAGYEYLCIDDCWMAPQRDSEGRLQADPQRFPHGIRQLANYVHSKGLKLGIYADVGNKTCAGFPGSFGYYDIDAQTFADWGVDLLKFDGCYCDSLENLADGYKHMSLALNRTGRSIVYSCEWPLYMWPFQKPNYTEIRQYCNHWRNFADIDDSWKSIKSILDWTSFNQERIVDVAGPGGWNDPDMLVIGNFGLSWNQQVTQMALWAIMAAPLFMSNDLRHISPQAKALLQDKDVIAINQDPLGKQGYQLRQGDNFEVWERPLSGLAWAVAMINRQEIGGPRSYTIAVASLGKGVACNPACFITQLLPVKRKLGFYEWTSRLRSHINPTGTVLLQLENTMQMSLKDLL
Cytochrome P450 2C19 (Homo sapiens), sequence (P33261 whole entry, looked up): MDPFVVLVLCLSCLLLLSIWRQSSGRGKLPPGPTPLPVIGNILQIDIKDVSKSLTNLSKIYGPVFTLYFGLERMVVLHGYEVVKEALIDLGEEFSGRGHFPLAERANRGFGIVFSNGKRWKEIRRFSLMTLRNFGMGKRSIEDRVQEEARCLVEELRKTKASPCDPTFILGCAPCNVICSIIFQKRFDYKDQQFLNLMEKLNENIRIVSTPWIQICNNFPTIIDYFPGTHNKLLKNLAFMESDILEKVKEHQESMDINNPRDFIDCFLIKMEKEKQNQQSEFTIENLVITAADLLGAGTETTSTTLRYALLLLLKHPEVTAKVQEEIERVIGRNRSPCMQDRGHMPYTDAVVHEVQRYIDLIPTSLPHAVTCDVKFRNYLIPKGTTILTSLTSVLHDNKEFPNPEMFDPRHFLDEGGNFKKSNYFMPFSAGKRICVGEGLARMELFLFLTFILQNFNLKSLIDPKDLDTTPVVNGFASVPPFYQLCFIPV

Consider `COc1ccc2c(c1)CCC1C2CC[C@]2(C)[C@H](NCCCCCCN3C(=O)C=CC3=O)CC[C@@H]12` (some centres not stated), for which the figures for the activity change, negative = inhibition in experiment [1] and in experiment [3] were -7.36% [at 38 µM] and 12.6% [at 38 µM], respectively. Further, the Potency result in experiment [2], in experiment [7], in experiment [8] and in experiment [13] was “inactive” throughout. Moreover, the activity, negative = inhibition in [4] is 1% [at 38 µM]. The Potency in experiment [5] and in experiment [6] was greater than 46 µM throughout. Also, the compound was called inactive in experiment [9], in experiment [10], in experiment [11] and in experiment [12].

Regarding `CN[C@]1(C)[C@@H]2CC[C@@H](C2)C1(C)C`, the activity change, negative = inhibition is -7.63% [at 38 µM] in experiment [1] and -5.79% [at 38 µM] in experiment [3]. The Potency entry in experiment [2], in [7], in experiment [8], in experiment [14], in experiment [15] and in experiment [13] was “inactive” in each case. The activity, negative = inhibition in experiment [4] is -12.2% [at 38 µM]. Further, the Potency in experiment [5] and in experiment [6] was greater than 46 µM in each case. The compound was called inactive in experiment [9], in [10], in experiment [11] and in experiment [12].

For the compound `Nc1ncnc2c1nc(Sc1ccc(Cl)cc1)n2[C@@H]1O[C@H]2COP(=O)(O)O[C@@H]2[C@H]1O`, the activity change, negative = inhibition in [1] is 6.42% [at 38 µM]; in experiment [3], -0.761% [at 38 µM]. Moreover, the Potency entry in experiment [2], in experiment [7], in experiment [8], in experiment [15] and in experiment [13] was “inactive” in each case. Besides, the activity, negative = inhibition in experiment [4] was 5.32% [at 38 µM]. Moreover, the Potency in experiment [5] and in [6] was greater than 46 µM each time. Besides, the compound was classed as inactive in experiment [9], in [16], in experiment [10], in experiment [11] and in experiment [12].

Turning to `O=c1[nH]c2[nH]c(=S)[nH]c(=S)c2[nH]1`, the results for the activity change, negative = inhibition in [1] and in experiment [3] were -13.3% and -1.66%, respectively. Moreover, the Potency in experiment [2] was 3.98 µM (active); in [5], greater than 46 µM; in [6] it was greater than 9.22 µM; in [17] it was 1.26 µM (active); in [14], 0.631 µM (active). In experiment [4], the activity, negative = inhibition is 15.5%. Further, the Potency result in [7] and in [8] was “inactive” throughout.

As to `N[C@H](CCC(=O)NCS(=O)(=O)O)C(=O)O`, the activity change, negative = inhibition in experiment [1] was 3.52% [at 38 µM]; in experiment [3], 4.56% [at 38 µM]. Further, the Potency result in experiment [2], in experiment [7], in [8], in experiment [15] and in [13] was “inactive” throughout. Also, the activity, negative = inhibition in experiment [4] is -7.51% [at 38 µM]. Further, the Potency in experiment [5] and in experiment [6] was greater than 46 µM in each case. In addition, the call in experiment [9], in experiment [16], in [10], in experiment [11] and in experiment [12] was inactive.

Take `NC(=O)c1ncn([C@@H]2O[C@@H](CO)[C@@H](O)[C@H]2O)c1O`: the activity change, negative = inhibition in [1] was 15.7% [at 38 µM]; in [3] it was 2.24% [at 38 µM]. Moreover, the Potency entry in experiment [2], in experiment [7], in experiment [8] and in [13] was “inactive” in each case. Also, the activity, negative = inhibition in experiment [4] was 3.38% [at 38 µM]. For the same compound, the Potency in experiment [5] and in [6] was greater than 46 µM throughout. Moreover, the outcome in experiment [9], in experiment [16], in [10], in [11] and in experiment [12] was inactive.
